The record followed here is ChEMBL document CHEMBL2218924, “A broad activity screen in support of a chemogenomic map for kinase signalling research and drug discovery” (Biochem J, 2013).

In general, residual activity refers to the signal under treatment as a percentage of the control signal.

In test [1] the target is Tyrosine-protein kinase SYK (Homo sapiens) (UniProt P43405). The following applies: at 10 µM.
Test [2] addresses T1, Serine/threonine-protein kinase TBK1 (Homo sapiens) (UniProt Q9UHD2).
T1 sequence (whole entry): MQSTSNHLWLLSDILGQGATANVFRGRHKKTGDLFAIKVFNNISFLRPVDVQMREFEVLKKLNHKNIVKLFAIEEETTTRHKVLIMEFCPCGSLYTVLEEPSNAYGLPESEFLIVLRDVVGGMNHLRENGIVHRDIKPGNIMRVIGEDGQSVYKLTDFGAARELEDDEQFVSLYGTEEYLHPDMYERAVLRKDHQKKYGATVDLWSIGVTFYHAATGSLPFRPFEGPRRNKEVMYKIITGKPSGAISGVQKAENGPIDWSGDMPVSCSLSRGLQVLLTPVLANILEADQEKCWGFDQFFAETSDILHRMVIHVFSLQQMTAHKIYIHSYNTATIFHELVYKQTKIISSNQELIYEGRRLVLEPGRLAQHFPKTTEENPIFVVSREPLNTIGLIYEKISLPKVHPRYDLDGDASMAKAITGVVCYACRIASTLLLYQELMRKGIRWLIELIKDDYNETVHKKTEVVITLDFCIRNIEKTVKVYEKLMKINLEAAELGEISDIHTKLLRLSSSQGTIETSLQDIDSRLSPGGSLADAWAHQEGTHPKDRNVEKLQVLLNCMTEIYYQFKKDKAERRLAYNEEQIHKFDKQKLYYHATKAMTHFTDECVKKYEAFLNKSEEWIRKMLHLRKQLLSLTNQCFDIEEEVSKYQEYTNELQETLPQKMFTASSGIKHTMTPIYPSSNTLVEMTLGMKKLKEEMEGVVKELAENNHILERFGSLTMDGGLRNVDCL
The following applies: at 1 µM.

Test [3] deals with T1, Serine/threonine-protein kinase TBK1 (Homo sapiens). The settings on record: at 10 µM.
The target in test [4] is T2, TGF-beta receptor type-1 (Homo sapiens) (UniProt P36897).
T2 sequence (whole entry): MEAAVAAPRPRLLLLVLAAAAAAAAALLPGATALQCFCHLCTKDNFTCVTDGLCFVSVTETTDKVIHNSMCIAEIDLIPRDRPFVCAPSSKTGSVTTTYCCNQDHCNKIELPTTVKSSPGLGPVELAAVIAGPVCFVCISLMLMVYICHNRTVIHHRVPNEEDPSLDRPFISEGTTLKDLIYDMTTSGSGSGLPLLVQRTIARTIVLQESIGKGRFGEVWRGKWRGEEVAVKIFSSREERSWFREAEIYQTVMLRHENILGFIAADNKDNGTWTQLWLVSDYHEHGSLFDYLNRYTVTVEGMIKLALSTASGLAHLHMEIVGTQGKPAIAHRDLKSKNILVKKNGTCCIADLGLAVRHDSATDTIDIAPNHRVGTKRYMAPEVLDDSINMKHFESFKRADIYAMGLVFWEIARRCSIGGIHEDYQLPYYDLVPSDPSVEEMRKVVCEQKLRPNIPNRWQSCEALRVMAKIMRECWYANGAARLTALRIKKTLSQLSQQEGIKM
The settings on record: at 1 µM.

For test [5], the target named is T3, Inhibitor of nuclear factor kappa-B kinase subunit alpha (Homo sapiens) (UniProt O15111).
T3 sequence (whole entry): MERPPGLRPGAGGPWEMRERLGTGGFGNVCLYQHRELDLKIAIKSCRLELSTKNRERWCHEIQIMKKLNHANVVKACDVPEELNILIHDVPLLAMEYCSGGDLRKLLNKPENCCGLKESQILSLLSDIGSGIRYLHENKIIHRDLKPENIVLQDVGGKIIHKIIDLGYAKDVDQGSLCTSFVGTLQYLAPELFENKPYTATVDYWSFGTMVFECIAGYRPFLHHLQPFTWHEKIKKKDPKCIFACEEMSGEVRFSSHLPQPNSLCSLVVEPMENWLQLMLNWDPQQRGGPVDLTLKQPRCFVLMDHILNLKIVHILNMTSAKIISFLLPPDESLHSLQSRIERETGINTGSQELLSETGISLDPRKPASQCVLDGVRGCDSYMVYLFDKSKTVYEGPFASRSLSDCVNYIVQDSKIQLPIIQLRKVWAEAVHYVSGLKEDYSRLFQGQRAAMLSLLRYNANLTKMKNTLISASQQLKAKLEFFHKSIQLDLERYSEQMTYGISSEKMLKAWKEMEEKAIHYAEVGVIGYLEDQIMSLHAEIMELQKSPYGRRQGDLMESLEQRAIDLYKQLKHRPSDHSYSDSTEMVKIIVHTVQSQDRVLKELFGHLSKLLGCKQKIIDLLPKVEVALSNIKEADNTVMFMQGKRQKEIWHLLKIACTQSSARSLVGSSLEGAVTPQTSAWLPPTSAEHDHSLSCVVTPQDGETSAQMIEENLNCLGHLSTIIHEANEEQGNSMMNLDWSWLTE
The following applies: at 1 µM.

Test [6] concerns the target T3, Inhibitor of nuclear factor kappa-B kinase subunit alpha (Homo sapiens). The settings on record: at 10 µM.
Test [7] concerns the target T4, Serine/threonine-protein kinase TAO2 (Homo sapiens) (UniProt Q9UL54).
T4 sequence (whole entry): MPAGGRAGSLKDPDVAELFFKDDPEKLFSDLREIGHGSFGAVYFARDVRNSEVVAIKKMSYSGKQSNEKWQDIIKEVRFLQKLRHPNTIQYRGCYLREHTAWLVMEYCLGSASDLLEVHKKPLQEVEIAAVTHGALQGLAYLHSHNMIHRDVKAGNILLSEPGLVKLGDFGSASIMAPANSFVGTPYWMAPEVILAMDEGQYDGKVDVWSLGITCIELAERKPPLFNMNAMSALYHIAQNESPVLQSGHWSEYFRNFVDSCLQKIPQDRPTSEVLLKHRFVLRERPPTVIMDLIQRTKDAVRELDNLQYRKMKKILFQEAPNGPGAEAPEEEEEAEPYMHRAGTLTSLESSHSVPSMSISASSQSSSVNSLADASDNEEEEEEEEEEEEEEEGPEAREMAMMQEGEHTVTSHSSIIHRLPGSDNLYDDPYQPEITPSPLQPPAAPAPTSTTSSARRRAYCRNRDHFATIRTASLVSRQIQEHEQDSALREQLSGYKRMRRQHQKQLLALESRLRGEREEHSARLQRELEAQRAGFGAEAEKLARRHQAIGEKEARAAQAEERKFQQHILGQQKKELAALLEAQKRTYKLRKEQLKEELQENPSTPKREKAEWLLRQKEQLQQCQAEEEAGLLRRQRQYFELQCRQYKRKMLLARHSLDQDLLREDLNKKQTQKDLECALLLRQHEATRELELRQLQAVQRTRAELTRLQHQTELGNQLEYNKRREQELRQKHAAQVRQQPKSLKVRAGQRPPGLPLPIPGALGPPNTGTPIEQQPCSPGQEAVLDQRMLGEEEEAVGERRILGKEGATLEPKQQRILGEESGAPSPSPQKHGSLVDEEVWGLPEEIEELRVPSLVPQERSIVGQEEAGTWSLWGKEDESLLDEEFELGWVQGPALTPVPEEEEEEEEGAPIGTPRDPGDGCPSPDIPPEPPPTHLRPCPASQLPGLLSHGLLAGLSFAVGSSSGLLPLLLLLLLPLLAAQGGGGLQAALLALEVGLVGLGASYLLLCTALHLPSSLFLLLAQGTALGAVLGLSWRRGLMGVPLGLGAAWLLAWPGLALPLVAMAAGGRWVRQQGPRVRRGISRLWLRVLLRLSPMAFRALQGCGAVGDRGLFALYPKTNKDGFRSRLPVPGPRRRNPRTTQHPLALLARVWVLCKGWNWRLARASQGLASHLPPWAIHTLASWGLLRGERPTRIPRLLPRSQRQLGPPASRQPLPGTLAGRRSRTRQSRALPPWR
The settings on record: at 1 µM.

Test [8] concerns the target T4, Serine/threonine-protein kinase TAO2 (Homo sapiens). The following applies: at 10 µM.
For test [9], the target named is T2, TGF-beta receptor type-1 (Homo sapiens). The following applies: at 10 µM.
The target in test [10] is T5, Inhibitor of nuclear factor kappa-B kinase subunit beta (Homo sapiens) (UniProt O14920).
T5 sequence (whole entry): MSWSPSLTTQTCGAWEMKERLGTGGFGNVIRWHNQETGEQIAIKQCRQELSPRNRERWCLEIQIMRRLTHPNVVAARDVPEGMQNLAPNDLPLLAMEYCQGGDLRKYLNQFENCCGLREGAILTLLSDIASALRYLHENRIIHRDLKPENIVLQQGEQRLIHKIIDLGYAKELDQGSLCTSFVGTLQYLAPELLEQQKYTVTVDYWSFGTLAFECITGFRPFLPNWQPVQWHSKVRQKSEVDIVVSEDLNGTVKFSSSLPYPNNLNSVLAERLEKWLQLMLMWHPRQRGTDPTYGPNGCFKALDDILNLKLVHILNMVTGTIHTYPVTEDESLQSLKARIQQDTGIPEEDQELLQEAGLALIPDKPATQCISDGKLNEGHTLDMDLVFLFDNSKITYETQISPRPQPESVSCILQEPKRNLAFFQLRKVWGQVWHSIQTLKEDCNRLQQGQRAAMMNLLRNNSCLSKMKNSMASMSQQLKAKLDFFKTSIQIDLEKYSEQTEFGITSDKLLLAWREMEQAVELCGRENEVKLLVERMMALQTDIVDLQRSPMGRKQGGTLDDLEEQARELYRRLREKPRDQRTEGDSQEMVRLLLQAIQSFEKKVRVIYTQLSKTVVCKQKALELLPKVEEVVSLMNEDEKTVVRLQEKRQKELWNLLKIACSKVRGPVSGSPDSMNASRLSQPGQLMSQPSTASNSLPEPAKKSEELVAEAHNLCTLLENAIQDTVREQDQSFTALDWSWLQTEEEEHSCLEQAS
The following applies: at 1 µM.

With `N#C/C(=C\c1ccc(O)c(O)c1)C(=O)NCc1ccccc1`, the residual activity was determined as 71% in test [1]; 82% in test [2]; 65% in test [3]; 81% in test [4]; 104% in test [5]; 89% in [6].

In the case of `COc1ccc(COc2ccc(Cc3cnc(N)nc3N)cc2OC)cc1`, the residual activity turned out to be 100% in test [7]; 79% in [8]; 61% in [2]; 58% in test [3]; 79% in [4]; 77% in test [9]. Moreover, in test [10], the residual activity was found to be 109%.
